The campaign covered roughly 4,400 compounds. About 390 (8.9%) showed an effect of 50% or more. Many of the other results were omitted from the sample, so strong results are more common in it than they were.
Tested on: Trypanosoma brucei
Assay: DNDI: Inhibition of Human African Trypanosomiasis, SBRI 427, in vitro at 2 ug.mL-1
Type: functional

Compound	% inhibition [%]
Cc1cccc(-c2nc(CNCc3ccc(C(C)(C)C)cc3)co2)c1	-9
Cc1ccccc1-c1nc(Cn2ncc3c2CCCC3)co1	-16
CC1CC(N/C(=N\O)c2cccnc2Oc2ccc(C(C)C)cc2)CC(C)(C)C1 (stereo not given)	98
Cc1cc(C)cc(CN/C(=N\O)c2ccc(C)nc2OCc2ccccn2)c1	80
Cc1cccc(-c2nc(CNCc3ccncc3)co2)c1	-16
N/C(=N\O)c1ccc(Oc2cccc3c2CCCC3)nc1	19
Cc1ccccc1-c1nc(CN(C)C(C)c2ccccc2)co1 (stereo not given)	13
Cc1cccc(Oc2ccc(/C(=N/O)NC3CC(C)CC(C)(C)C3)cn2)c1 (stereo not given)	47
COc1ccc(Oc2nc(C)ccc2/C(=N/O)N(C)c2ccccc2)cc1	-6
Cn1nc(C(C)(C)C)cc1NCc1coc(-c2cccc3ccccc23)n1	25
COCC(C)NCc1coc(-c2ccccc2Cl)n1 (stereo not given)	-6
Cc1cccc(Oc2ccc(/C(=N/O)NCC3CCCCC3)cn2)c1	36
COc1ccc(Oc2cc(/C(=N/O)NCC3CCCO3)ccn2)cc1 (stereo not given)	34
CC1CCC(N/C(=N\O)c2ccc(Oc3ccc(F)cc3)nc2)CC1 (stereo not given)	16
FC(F)(F)Oc1ccc(-c2nc(CNCc3ccccc3OC(F)(F)F)co2)cc1	-17
CC(C)c1ccc(Oc2ncccc2/C(=N/O)NCC2CCCO2)cc1 (stereo not given)	98
CCOc1ccccc1Oc1ncccc1/C(=N/O)N1CCC=N1	13
Cc1cn(Cc2coc(-c3ccc(F)cc3)n2)cn1	9
CCOc1ccccc1-c1nc(CN(C)C2CCCCC2)co1	13
CCC(CC)N/C(=N\O)c1ccc(Oc2cc(C)cc(C)c2)nc1	94
CC1CCC(N/C(=N\O)c2ccc(Oc3ccc(-n4ccnc4)cc3)nc2)CC1 (stereo not given)	21
Cc1cc(Oc2ccc(/C(=N/O)NC3CC3)cn2)cc(C(C)C)c1	62
O/N=C(\NC1CCCC1)c1ccc(Oc2cccc3c2CCCC3)nc1	97
COc1ccc(CCN(C)Cc2coc(-c3ccc(Br)cc3)n2)cc1OC	65
CCc1ccc(Oc2ccc(/C(=N/O)NC3CC3)cn2)cc1	8

Compound	% inhibition [%]
COc1ccc(CNCc2coc(-c3ccccc3Br)n2)c(OC)c1	-13
Cc1ccc(/C(=N/O)NCc2ccccc2C)c(Oc2cc(Cl)ccc2Cl)n1	18
C#CCNCc1coc(-c2cccc(C)c2)n1	24
COc1ccc(CN/C(=N\O)c2ccc(Oc3ccc(Cl)cc3)nc2)cc1	6
CCOc1ccccc1-c1nc(CN2CCC=N2)co1	-3
COc1ccc(-c2nc(CN3CCN(c4cccc(C(F)(F)F)c4)CC3)co2)cc1	-13
Cc1cc(Oc2ccc(/C(=N/O)N3CCSCC3)cn2)cc(C(C)C)c1	4
COc1ccc(Oc2ncccc2/C(=N/O)NCc2cc(C)cc(C)c2)cc1	79
CC1CCC(N/C(=N\O)c2ccnc(Oc3ccc(F)c(Cl)c3)c2)CC1 (stereo not given)	42
CCN(CC)CCCC(C)NCc1coc(-c2ccccc2Cl)n1 (stereo not given)	94
CC(NCc1coc(-c2ccc(C(F)(F)F)cc2)n1)c1ccccc1 (stereo not given)	2
CSCCN/C(=N\O)c1cccnc1OCC(C)C	-5
Cc1ccc(/C(=N/O)NCCN2CCCC2)c(Oc2cccc(F)c2)n1	-3
CCOC(=O)C1CCCN(Cc2coc(-c3ccc(Br)cc3)n2)C1 (stereo not given)	0
Cc1ccc(/C(=N/O)N(C)Cc2ccco2)c(Oc2cccnc2)n1	13
COc1cc(C)ccc1Oc1nc(C)ccc1/C(=N/O)NCc1ccccc1	99
Cc1ccc(/C(=N/O)NCc2ccncc2)c(Oc2cc(Cl)ccc2Cl)n1	-10
COCCN(/C(=N\O)c1ccc(C)nc1Oc1cccc(C)c1)C(C)C	23
CCCCN(CC#N)Cc1coc(-c2ccc(C)cc2)n1	7
COCCN/C(=N\O)c1cccnc1Oc1cccc(C)c1C	0
COc1ccc(-c2nc(CNC[C@@H]3CC[C@H]4C[C@@H]3C4(C)C)co2)cc1	97
O/N=C(/c1ccc(Oc2cccc(F)c2)nc1)N1CCCCC1	5
COc1ccc(Oc2ncccc2/C(=N/O)NCc2ccco2)cc1	-14
Cc1ccc(/C(=N/O)N(C)Cc2cccnc2)c(OCc2ccccc2F)n1	0
Cc1ccc(Oc2nc(C)ccc2/C(=N/O)NCc2cccs2)cc1	16

Compound	% inhibition [%]
COCCN(Cc1coc(-c2ccc(OC)cc2)n1)C(C)C	-10
Brc1ccccc1-c1nc(CNC2CCCCCC2)co1	-20
CCC(C)(C)N/C(=N\O)c1ccc(C)nc1Oc1cc(Cl)ccc1Cl	63
Brc1ccc(-c2nc(CNCc3ccccn3)co2)cc1	-9
COc1ccc(-c2nc(CNCCCN3CCCCC3C)co2)cc1 (stereo not given)	97
N/C(=N\O)c1ccc(Oc2cc(Cl)ccc2Cl)nc1	10
CC1(C)[C@H]2CC[C@@H](CNCc3coc(-c4cccc(F)c4)n3)[C@@H]1C2	42
CCOc1ccccc1-c1nc(CN(CCOC)C(C)C)co1	1
Cc1cc(C)cc(Oc2ccc(/C(=N/O)NCc3ccccc3)cn2)c1	-3
Cc1ccc(/C(=N/O)NC(C)C)c(Oc2ccc(F)c(F)c2)n1	4
COc1ccc(CN/C(=N\O)c2cccnc2OCC(C)C)cc1	-1
Cc1cc(C)cc(Oc2ccc(/C(=N/O)N3CCCCC3)cn2)c1	6
Cc1ccc(-c2nc(CN3CCN(c4cc(C)nc5ccccc45)CC3)co2)cc1	12
COc1ccccc1CNCc1coc(-c2ccc(Br)cc2)n1	3
Cc1ccccc1CN/C(=N\O)c1cccnc1Oc1ccc(C(C)C)cc1	99
Clc1ccc(-c2nc(CNCCCN3CCOCC3)co2)c(Cl)c1	23
Cc1cc(C)cc(Oc2ccc(/C(N)=N/O)cn2)c1	11
CSc1ccc(Oc2nc(C)ccc2/C(=N/O)N2C(C)C=CC2C)cc1 (stereo not given)	-5
O/N=C(\NCC1CCCCC1)c1ccnc(Oc2cccc3c2CCCC3)c1	96
c1csc(-c2nc(CNC3CCc4ccccc43)co2)c1 (stereo not given)	-11
CCOc1ccccc1-c1nc(CN[C@H](C)c2ccc(C)cc2)co1	10
COc1cccc(CNCc2coc(-c3ccc(Cl)cc3Cl)n2)c1OC	6
O/N=C(\NC1CCCC1)c1ccnc(Oc2ccc(F)c(F)c2)c1	101
Cc1cn(/C(=N\O)c2cccnc2Oc2c(F)cccc2F)cn1	-7
Cc1cc(C)cc(CN/C(=N\O)c2ccc(Oc3cc(C)cc(C)c3)nc2)c1	-3

Source: ChEMBL document CHEMBL1857833, “Screening and optimization of specific chemical series against human African Trypanosomiasis (HAT)”
